Laboratory results as given in publication PMC7862700, “An all-to-all approach to the identification of sequence-specific readers for epigenetic DNA modifications on cytosine”.

What was measured:
Experiment in all cases: DAPPL (digital affinity profiling via proximity ligation, sequencing); 10 mM Tris-HCl pH 7.5, 50 mM NaCl, 1 mM DTT, 4% glycerol, room temperature, 30 min; GST-TFs on glutathione beads, 16-mer random dsDNA library, 0.1% formaldehyde crosslink after washing; high values mean tight binding
Conditions in all cases: protein: recombinant; tags: N-terminal GST; dsDNA, one strand shown
ERF = target: T1, ERF (Homo sapiens, UniProt P50548 1-548)
T1 sequence: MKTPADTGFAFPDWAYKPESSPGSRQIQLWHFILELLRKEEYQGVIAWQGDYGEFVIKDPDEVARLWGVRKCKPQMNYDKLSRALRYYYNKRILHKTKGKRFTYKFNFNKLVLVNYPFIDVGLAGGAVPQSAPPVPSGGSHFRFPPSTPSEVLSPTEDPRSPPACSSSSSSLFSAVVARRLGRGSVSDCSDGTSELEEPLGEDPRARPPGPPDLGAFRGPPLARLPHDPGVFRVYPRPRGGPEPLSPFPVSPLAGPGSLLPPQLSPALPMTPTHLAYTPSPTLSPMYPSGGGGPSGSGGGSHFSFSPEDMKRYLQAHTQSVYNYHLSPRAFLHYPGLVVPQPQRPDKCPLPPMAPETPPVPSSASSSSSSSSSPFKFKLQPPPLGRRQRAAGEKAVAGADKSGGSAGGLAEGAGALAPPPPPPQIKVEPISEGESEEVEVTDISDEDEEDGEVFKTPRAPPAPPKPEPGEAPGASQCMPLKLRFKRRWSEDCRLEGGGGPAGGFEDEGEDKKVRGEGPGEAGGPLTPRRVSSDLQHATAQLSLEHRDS
How it was run: (§1)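 Yeast served to express human transcription factors as GST fusions, which were then captured on glutathione beads and labelled with DNA barcodes. Pooled with a tag-only sample, they were incubated with 200 nmole of a 16-mer random double-stranded DNA library for 30 min at room temperature in Tris/NaCl/DTT/glycerol buffer, washed, crosslinked with 0.1% formaldehyde, ligated by proximity, amplified by PCR and sequenced. Dividing each hexamer's read frequency for a factor by its frequency for the tag-only sample gives the binding signal.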

ETV3L = target: T2, ETV3L (Homo sapiens, UniProt Q6ZN32 1-361)
T2 sequence: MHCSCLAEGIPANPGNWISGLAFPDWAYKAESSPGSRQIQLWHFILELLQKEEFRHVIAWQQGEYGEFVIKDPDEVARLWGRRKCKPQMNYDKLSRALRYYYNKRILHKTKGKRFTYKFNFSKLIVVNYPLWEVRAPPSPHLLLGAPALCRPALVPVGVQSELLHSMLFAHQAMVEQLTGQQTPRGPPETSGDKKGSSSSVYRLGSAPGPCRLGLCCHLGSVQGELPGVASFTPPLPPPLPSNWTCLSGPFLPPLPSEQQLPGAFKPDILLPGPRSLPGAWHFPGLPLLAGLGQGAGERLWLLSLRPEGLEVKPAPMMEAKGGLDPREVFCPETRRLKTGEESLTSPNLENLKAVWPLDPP
How it was run: as §1

ETS2 = target: T3, ETS2 (Homo sapiens, UniProt P15036 1-469)
T3 sequence: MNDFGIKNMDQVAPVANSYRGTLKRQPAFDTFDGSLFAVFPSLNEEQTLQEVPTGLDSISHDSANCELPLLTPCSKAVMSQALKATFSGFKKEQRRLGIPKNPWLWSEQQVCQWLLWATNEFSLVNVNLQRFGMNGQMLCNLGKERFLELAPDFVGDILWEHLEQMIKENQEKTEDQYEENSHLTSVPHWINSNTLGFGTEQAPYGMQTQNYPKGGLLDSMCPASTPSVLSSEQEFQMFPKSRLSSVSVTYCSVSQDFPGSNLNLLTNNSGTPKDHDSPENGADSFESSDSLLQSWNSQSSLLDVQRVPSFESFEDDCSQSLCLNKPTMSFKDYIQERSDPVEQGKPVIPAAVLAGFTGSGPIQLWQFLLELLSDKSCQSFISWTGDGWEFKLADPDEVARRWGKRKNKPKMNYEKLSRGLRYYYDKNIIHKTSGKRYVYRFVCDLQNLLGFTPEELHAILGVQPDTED
How it was run: as §1

SPDEF = target: T4, SPDEF (Homo sapiens, UniProt O95238 1-335)
T4 sequence: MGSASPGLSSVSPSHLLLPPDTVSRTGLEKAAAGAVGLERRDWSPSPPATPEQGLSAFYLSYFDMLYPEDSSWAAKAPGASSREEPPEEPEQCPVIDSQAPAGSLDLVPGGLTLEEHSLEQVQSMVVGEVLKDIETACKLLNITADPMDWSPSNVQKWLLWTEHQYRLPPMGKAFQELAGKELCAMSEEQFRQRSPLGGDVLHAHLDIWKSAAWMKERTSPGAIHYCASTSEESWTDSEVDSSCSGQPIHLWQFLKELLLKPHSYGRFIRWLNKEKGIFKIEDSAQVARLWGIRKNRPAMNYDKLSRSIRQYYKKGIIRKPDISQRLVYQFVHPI
How it was run: as §1

ETV7 = target: T5, ETV7 (Homo sapiens, UniProt Q9Y603 1-341)
T5 sequence: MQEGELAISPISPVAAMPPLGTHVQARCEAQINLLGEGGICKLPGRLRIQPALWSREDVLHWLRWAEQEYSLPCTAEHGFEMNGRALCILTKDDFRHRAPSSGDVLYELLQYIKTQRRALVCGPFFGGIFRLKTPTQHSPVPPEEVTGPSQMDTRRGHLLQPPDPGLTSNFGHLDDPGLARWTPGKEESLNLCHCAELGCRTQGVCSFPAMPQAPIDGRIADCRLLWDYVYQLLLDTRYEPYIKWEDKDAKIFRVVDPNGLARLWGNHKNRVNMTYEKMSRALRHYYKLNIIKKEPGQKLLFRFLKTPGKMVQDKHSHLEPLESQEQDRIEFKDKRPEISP
How it was run: as §1

ELF5 = target: T6, ELF5 (Homo sapiens, UniProt Q9UKW6-2 1-255)
T6 sequence: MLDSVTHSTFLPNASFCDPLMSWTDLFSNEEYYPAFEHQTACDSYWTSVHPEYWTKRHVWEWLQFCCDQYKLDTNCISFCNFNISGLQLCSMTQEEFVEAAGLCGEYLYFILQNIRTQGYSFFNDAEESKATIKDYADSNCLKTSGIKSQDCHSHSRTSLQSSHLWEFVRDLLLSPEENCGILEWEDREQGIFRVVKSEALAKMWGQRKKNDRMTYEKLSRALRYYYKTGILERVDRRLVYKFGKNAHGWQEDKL
How it was run: as §1

ETV3 = target: T7, ETV3 (Homo sapiens, UniProt P41162-2 1-143)
T7 sequence: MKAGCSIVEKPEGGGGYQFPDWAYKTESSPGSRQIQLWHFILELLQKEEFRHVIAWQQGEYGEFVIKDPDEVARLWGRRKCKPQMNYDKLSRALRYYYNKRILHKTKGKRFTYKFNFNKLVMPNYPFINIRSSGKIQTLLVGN
How it was run: as §1

ETV6 = ETV6 (Homo sapiens, UniProt P41212 1-452)
ETV6, sequence (P41212 whole entry): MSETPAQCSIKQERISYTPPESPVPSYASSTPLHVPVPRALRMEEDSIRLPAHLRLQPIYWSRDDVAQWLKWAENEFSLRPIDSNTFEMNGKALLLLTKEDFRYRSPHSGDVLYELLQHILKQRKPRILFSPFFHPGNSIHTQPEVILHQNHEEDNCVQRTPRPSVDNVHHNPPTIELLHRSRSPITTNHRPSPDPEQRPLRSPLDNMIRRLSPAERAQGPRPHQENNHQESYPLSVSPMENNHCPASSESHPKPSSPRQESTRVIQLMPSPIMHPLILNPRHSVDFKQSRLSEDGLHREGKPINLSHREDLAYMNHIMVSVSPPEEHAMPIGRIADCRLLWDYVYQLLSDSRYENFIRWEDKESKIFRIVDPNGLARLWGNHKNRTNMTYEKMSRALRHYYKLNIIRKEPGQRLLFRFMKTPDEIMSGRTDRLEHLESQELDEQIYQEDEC
How it was run: as §1

Sequence | binding signal (ERF) | binding signal (ETV3L) | binding signal (ETS2) | binding signal (SPDEF) | binding signal (ETV7) | binding signal (ELF5) | binding signal (ETV3) | binding signal (ETV6)
TCTGCG | 1.07 fold enrichment (6-mer frequency, TF over GST control) | 1.23 fold enrichment (6-mer frequency, TF over GST control) | 1.17 fold enrichment (6-mer frequency, TF over GST control) | 1.21 fold enrichment (6-mer frequency, TF over GST control) | 1.09 fold enrichment (6-mer frequency, TF over GST control) | 1.15 fold enrichment (6-mer frequency, TF over GST control) | 1.16 fold enrichment (6-mer frequency, TF over GST control) | 1.14 fold enrichment (6-mer frequency, TF over GST control)
TCCTCC | 1.46 fold enrichment (6-mer frequency, TF over GST control) | 1.55 fold enrichment (6-mer frequency, TF over GST control) | 1.51 fold enrichment (6-mer frequency, TF over GST control) | 1.61 fold enrichment (6-mer frequency, TF over GST control) | 1.44 fold enrichment (6-mer frequency, TF over GST control) | 2.04 fold enrichment (6-mer frequency, TF over GST control) | 1.55 fold enrichment (6-mer frequency, TF over GST control) | 1.51 fold enrichment (6-mer frequency, TF over GST control)
TCTTTG | 1.2 fold enrichment (6-mer frequency, TF over GST control) | 1.24 fold enrichment (6-mer frequency, TF over GST control) | 1.19 fold enrichment (6-mer frequency, TF over GST control) | 1.06 fold enrichment (6-mer frequency, TF over GST control) | 1.27 fold enrichment (6-mer frequency, TF over GST control) | 1.09 fold enrichment (6-mer frequency, TF over GST control) | 1.21 fold enrichment (6-mer frequency, TF over GST control) | 1.16 fold enrichment (6-mer frequency, TF over GST control)
CTATCT | 1.42 fold enrichment (6-mer frequency, TF over GST control) | 1.39 fold enrichment (6-mer frequency, TF over GST control) | 1.39 fold enrichment (6-mer frequency, TF over GST control) | 1.3 fold enrichment (6-mer frequency, TF over GST control) | 1.4 fold enrichment (6-mer frequency, TF over GST control) | 1.3 fold enrichment (6-mer frequency, TF over GST control) | 1.28 fold enrichment (6-mer frequency, TF over GST control) | 1.32 fold enrichment (6-mer frequency, TF over GST control)
ATTCTA | 1.32 fold enrichment (6-mer frequency, TF over GST control) | 1.22 fold enrichment (6-mer frequency, TF over GST control) | 1.3 fold enrichment (6-mer frequency, TF over GST control) | 1.23 fold enrichment (6-mer frequency, TF over GST control) | 1.28 fold enrichment (6-mer frequency, TF over GST control) | 1.15 fold enrichment (6-mer frequency, TF over GST control) | 1.2 fold enrichment (6-mer frequency, TF over GST control) | 1.15 fold enrichment (6-mer frequency, TF over GST control)
AACTAG | 1.16 fold enrichment (6-mer frequency, TF over GST control) | 1.09 fold enrichment (6-mer frequency, TF over GST control) | 1.11 fold enrichment (6-mer frequency, TF over GST control) | 1.08 fold enrichment (6-mer frequency, TF over GST control) | 1.1 fold enrichment (6-mer frequency, TF over GST control) | 1.13 fold enrichment (6-mer frequency, TF over GST control) | 1.14 fold enrichment (6-mer frequency, TF over GST control) | 1.15 fold enrichment (6-mer frequency, TF over GST control)
GCCTTA | 1.15 fold enrichment (6-mer frequency, TF over GST control) | 1.04 fold enrichment (6-mer frequency, TF over GST control) | 1.15 fold enrichment (6-mer frequency, TF over GST control) | 1.12 fold enrichment (6-mer frequency, TF over GST control) | 1.18 fold enrichment (6-mer frequency, TF over GST control) | 1.14 fold enrichment (6-mer frequency, TF over GST control) | 1.08 fold enrichment (6-mer frequency, TF over GST control) | 1.07 fold enrichment (6-mer frequency, TF over GST control)
GAACCT | 1.04 fold enrichment (6-mer frequency, TF over GST control) | 1.18 fold enrichment (6-mer frequency, TF over GST control) | 1.14 fold enrichment (6-mer frequency, TF over GST control) | 1.08 fold enrichment (6-mer frequency, TF over GST control) | 1.19 fold enrichment (6-mer frequency, TF over GST control) | 1.03 fold enrichment (6-mer frequency, TF over GST control) | 1.1 fold enrichment (6-mer frequency, TF over GST control) | 1.03 fold enrichment (6-mer frequency, TF over GST control)
ATTCGC | 1.24 fold enrichment (6-mer frequency, TF over GST control) | 1.23 fold enrichment (6-mer frequency, TF over GST control) | 1.15 fold enrichment (6-mer frequency, TF over GST control) | 1.26 fold enrichment (6-mer frequency, TF over GST control) | 1.12 fold enrichment (6-mer frequency, TF over GST control) | 1.18 fold enrichment (6-mer frequency, TF over GST control) | 1.23 fold enrichment (6-mer frequency, TF over GST control) | 1.25 fold enrichment (6-mer frequency, TF over GST control)
